An excerpt weighted towards active compounds, which were near 1.7% of everything screened.
LANA-H2A inh – blocks KSHV LANA binding to histone H2A/H2B | Q9QR71 | cell-free LANA-H2A/H2B peptide, fluorescence polarization | inhibition, % (concentration not given with the values) | 320,000 tested, 0.6% active | AID 2629; in the data active = inhibition mostly above about 10%, no sharp cut-off; inactive = mostly below about 6.7%
HDAC3 inhib – inhibitors of human histone deacetylase 3. O15379. inhibition, % at 8.3 µM. AID 2718. 320,000 tested, 0.15% active. recombinant HDAC3, fluorogenic peptide/trypsin coupled, fluorescence; in the data active = inhibition above about 26%, passing the limit was not always enough
Fh CTSL1 inh – blocks F. hepatica cathepsin L1 in PFM18AAP counter-screen. recombinant F. hepatica cathepsin L1, Z-Leu-Arg-MCA fluorescence. inhibition, % at 5.96 µM. 300,000 tested, 0.49% active. AID 1906;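 active = inhibition above the mean of all tested compounds plus 3 SD, set per screening campaign, cut at about 17% in these data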
m5-HT2A agonist – mouse HTR2A agonism via beta-arrestin recruitment. P35363. CHO-K1 mHTR2A beta-arrestin complementation, luminescence; percent of 30 µM serotonin response. activation, % at 7.6 µM. 360,000 tested, 0.66% active;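 active = activation above a run cutoff, the mean activation of all tested compounds plus 3 SD, cut at about 14% in these data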
Target sequence (P35363 whole entry, looked up): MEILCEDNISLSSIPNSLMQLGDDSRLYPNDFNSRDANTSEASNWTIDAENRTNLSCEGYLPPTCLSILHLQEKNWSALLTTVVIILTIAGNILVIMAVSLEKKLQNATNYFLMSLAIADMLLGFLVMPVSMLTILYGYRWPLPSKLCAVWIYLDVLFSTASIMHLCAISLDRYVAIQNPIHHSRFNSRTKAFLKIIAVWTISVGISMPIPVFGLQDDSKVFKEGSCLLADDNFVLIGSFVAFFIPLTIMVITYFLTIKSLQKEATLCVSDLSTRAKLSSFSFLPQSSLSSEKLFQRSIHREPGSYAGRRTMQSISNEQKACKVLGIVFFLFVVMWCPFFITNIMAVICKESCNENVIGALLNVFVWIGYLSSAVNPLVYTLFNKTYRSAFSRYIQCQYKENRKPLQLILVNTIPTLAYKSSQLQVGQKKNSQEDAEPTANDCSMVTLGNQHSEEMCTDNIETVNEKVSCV
A number is an active result; – = inactive; ? = inconclusive; · = not tested or not shown; + = active, no number.

SMILES	LANA-H2A inh	HDAC3 inhib	Fh CTSL1 inh	m5-HT2A agonist
O=S(=O)(c1cccc2cccnc12)N1CCN(c2ccc(F)cc2)CC1	–	–	–	–
CC(OC(=O)/C(C#N)=C/c1ccc(N(C)C)cc1)C(=O)N(C)Cc1ccccc1 (configuration not stated)	–	–	–	–
O=C(Nc1ccc(C(=O)O)cc1)Nc1ccc([N+](=O)[O-])cc1	–	–	–	–
CC(OC(=O)c1ccc(S(=O)(=O)N(C)C)cc1)C(=O)Nc1ccc(Cl)cn1 (configuration not stated)	12	–	–	–
O=C(COc1ccc2cc(Br)ccc2c1Br)N1CCOCC1	–	–	·	–
N#Cc1c(NCCCO)nc(-c2ccco2)c2c1CCCC2	–	–	18	–
CC(=O)Oc1ccc2c(c1)Oc1cc(OC(C)=O)ccc1C21OC(=O)c2ccccc21	142	–	–	–
O=C(NCCN1C(=O)S/C(=C\c2ccc(Cl)cc2Cl)C1=O)C1=COCCO1	–	?	–	–
CCN(C1CCCCC1)S(=O)(=O)c1cc2c3c(c1)CCN3C(=O)CC2	–	–	–	–
O=C(CSc1nnc(CNC(=O)c2ccc(F)cc2)o1)NCC1CCCO1 (configuration not stated)	18	–	–	–
CN(C)S(=O)(=O)c1ccc(S(=O)(=O)N(Cc2ccco2)Cc2ccccc2Cl)cc1	–	–	36	–
CC(C)CNC(=O)c1ccc2c(c1)C(=O)N(Cc1ccco1)C2=O	–	–	–	–
Cc1cccc(OCc2nnc(SCC(=O)NCc3ccc4c(c3)OCO4)o2)c1	·	·	·	–
O=C(O)c1ccc(N/N=C/c2ccc(OC(=O)c3cccc(Cl)c3)cc2)cc1	–	–	18	–
N#Cc1c(SCc2c(Cl)cccc2Cl)nc(N)[nH]c1=S	11.2	–	·	–
O=C(CCl)N1N=C(c2ccco2)CC1c1cccs1 (configuration not stated)	–	–	26	–
O=C(NC1CCCCC1)C(c1ccncc1)N(C(=O)c1csnn1)c1ccc(F)cc1 (configuration not stated)	–	–	–	–
O=C(c1cc(Br)ccc1Cl)N1CCCC1	11	–	–	–
O=C(C#Cc1cccc([N+](=O)[O-])c1)c1ccccc1	–	–	22.3	–
CC(=O)N1N=C(c2cccs2)CC1c1cccs1 (configuration not stated)	–	–	–	–
O=C(CSc1ccccc1F)Nc1ccc(N2CCOCC2)cc1	18	–	·	–
CO/N=C(\C(=O)N[C@@H]1C(=O)N2C(C(=O)O)=C(COC(N)=O)CS[C@H]12)c1ccco1	–	–	–	15
CCCc1ccc(C(=O)CCC(=O)O)cc1	+	–	–	–
CN1CCN(C(=O)C[C@@H]2C[C@H]3c4cc(NC(=O)c5cccnc5)ccc4O[C@H]3[C@H](CO)O2)CC1	·	·	·	–
O=C(Nc1sc2c(c1C(=O)O)CCC2)C(=O)N1CCOCC1	–	–	–	–
SMILES	LANA-H2A inh	HDAC3 inhib	Fh CTSL1 inh	m5-HT2A agonist
O=C(CCl)NC1CCCc2ccccc21 (configuration not stated)	–	–	27	–
OCCN(CCO)c1nc(N2CCCCC2)c2nc(N(CCO)CCO)nc(N3CCCCC3)c2n1	79.5	·	·	–
COc1cccc(C(=O)N2CCSC2=S)c1	–	37	–	–
CC1(C(=O)NS(=O)(=O)c2cccc(F)c2)CCN1C(=O)C1(c2ccc(Cl)cc2)CCC1 (configuration not stated)	·	·	·	–
COc1ccc(CSc2nncn2N)cc1Br	–	–	19	–
N#Cc1cccc(NC(=O)Cn2cnc(S(=O)(=O)N3CCOCC3)c2)c1	–	–	–	–
CC(OC(=O)c1ccc([N+](=O)[O-])s1)C(=O)Nc1ncc(Cl)cc1Cl (configuration not stated)	–	–	27.1	–
COc1ccc(CCNC(=O)C(C)n2nc(C)n3c(cc4occc43)c2=O)cc1OC (configuration not stated)	–	–	–	–
CC1(C)CN(c2ccsc2C(=O)O)C1=O	–	–	26	–
Cc1nn(-c2ccccc2)c(C)c1NC(=O)COC(=O)Cc1cccc(C(F)(F)F)c1	–	–	–	–
CC(C)(C)c1cc(NC(=O)CCl)n(-c2ccccc2)n1	–	·	57	–
CN(CCO)c1nc(N)c2c(N)nc3c(c2c1C#N)CC(=O)N3C1CCCC1	–	–	–	·
COc1ccc(CC(C)NCC(O)c2ccc(O)c(NC=O)c2)cc1 (configuration not stated)	·	·	·	–
Cc1ccccc1Nc1nnc(SCc2cc([N+](=O)[O-])cc3c2OCOC3)s1	23.9	–	–	–
O=C(O)c1ccccc1C(c1ccc(O)cc1)c1ccc(O)cc1	–	–	–	–
C=C(C)COc1ccc(-c2nc(N)ncc2Oc2ccccc2OC)c(O)c1	–	30	–	–
O=C(NCCN1CCN(c2ccccc2)CC1)C1CCCN(S(=O)(=O)c2cnc[nH]2)C1 (configuration not stated)	–	–	–	30
CC(C)CN(C(=O)c1ccc(N2CCCC2=O)cc1)c1c(N)n(Cc2ccccc2)c(=O)[nH]c1=O	26.0	–	·	–
CC(CC(=O)OCC(=O)NCc1ccc(Cl)cc1)c1ccccc1 (configuration not stated)	–	–	·	–
CCn1cc(C(=O)N2CCCC(C(=O)c3ccc4ccccc4c3)C2)cn1 (configuration not stated)	–	–	–	–
CN(C)c1ccc(/C=C/C(=O)c2cccc(Br)c2)cc1	–	–	–	–
COc1ccc(OCC(=O)N/N=C/c2cccn2-c2cccc(C(=O)O)c2)cc1	·	·	·	–
CCOC(=O)C1C(=O)NC(c2ccccc2)=NC1c1cccc(Br)c1 (configuration not stated)	–	–	22	–
CC[N+](CC)(CC)CC(=O)Nc1c(C)cccc1C	–	–	21	–
CCCCN(C(=O)c1cc2ccccc2o1)c1c(N)n(CCCC)c(=O)[nH]c1=O	–	–	·	–
SMILES	LANA-H2A inh	HDAC3 inhib	Fh CTSL1 inh	m5-HT2A agonist
CSCCC(NC(=O)c1ccccc1)C(=O)N1CC=C(c2ccccc2)CC1 (configuration not stated)	–	–	–	–
COc1ccc(NC(=S)NCCCN2CCN(C3CCCCC3)CC2)cc1	–	–	–	–
COc1cc(OC)cc(C(=O)NCc2cccnc2)c1	–	–	19	–
O=C(Nc1cccnc1)c1cc(-c2cccc(Br)c2)nc2ccccc12	–	·	–	–
COc1ccc(-c2cc3c(=O)n(CC(=O)NCCCN4CCN(Cc5ccccc5)CC4)ncn3n2)cc1	–	–	–	–
COc1cccc(CN2CC(C(=O)NCC3CCOCC3)CCC2=O)c1 (configuration not stated)	–	–	–	–
O=C(NC1CCCCC1)N1CCCCCCC1	–	–	18.1	–
C[C@H](NC(=O)[C@H]1N2C(=O)c3ccccc3C2SC1(C)C)C(=O)N1CCN(C)CC1 (some centres not stated)	–	–	21	–
CCCN(C(=O)CCCSc1nc2ccccc2[nH]1)c1c(N)n(Cc2ccccc2)c(=O)[nH]c1=O	–	–	19.0	–
CC1CCCCC12NC(=O)N(CC(=O)Nc1nccs1)C2=O (configuration not stated)	·	·	·	–
O=C(Nc1cccc(S(=O)(=O)N2CCOCC2)c1)C1CC1	–	–	·	–
COc1ccc(/C=C2\CCc3c2nc2ccccc2c3C(=O)O)cc1OC	–	–	–	–

Screens: PubChem, several laboratories
